# Of roughly 8,800 targets only a part is listed; those with a hit were picked by preference. About 0.5% of all pairs of compound and target were hits. Unmarked numbers belong to inactive results.
# Assays:
# Assay in all cases: log2 fold change, soluble protein after heating vs DMSO (PISA); higher = thermal stabilisation; K562 lysate, 10 uM; active = over 0.2 and 3.5 SD of the protein, either way, in both replicates (recomputed)
# ibrutinib = compound: C=CC(=O)N1CCC[C@@H](n2nc(-c3ccc(Oc4ccccc4)cc3)c3c(N)ncnc32)C1 [ibrutinib]
# In short: (§1)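 Log-two fold change in thermal stability relative to solvent controls is reported from duplicates. For each sample, crude K562 extract from dounce-homogenised pellets in PBS pH 7.4 with 1 mM MgCl2, at 1 mg/mL protein, was treated with 10 μM compound for 30 min. Aliquots heated for 3 min across 48°C-58°C were pooled, brought to 0.5% NP-40 at 4°C and cleared at 21,000xg for 90 min. The supernatant was quantified by TMTpro 16plex LC-MS/MS with channel sums equalised.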
# [1] = compound: CC(=O)c1cnc2ccc(-c3cc(Cl)c(O)c(Cl)c3)nc2c1N[C@H]1CC[C@H](CN(C)C)CC1
# In short: as §1
# ralimetinib = compound: CC(C)(C)Cn1c(N)nc2ccc(-c3[nH]c(C(C)(C)C)nc3-c3ccc(F)cc3)nc21 [ralimetinib]
# In short: as §1
# [2] = compound: CC(C)(O)CC(=O)NCCn1ccc2ncnc(Nc3ccc(Oc4cccc(C(F)(F)F)c4)c(Cl)c3)c21
# In short: as §1
# [3] = compound: CC(C)C1=C2N=C(C=C(N2N=C1)NCC3=CC=CC=C3)NCCCCCCN
# In short: as §1
# [4] = compound: CC1=C(C(CC(=O)N1)C2=CC=C(C=C2)C(F)(F)F)C(=O)NC3=C(C=C4C(=C3)C=NN4)F
# In short: as §1
# [5] = compound: CC1=C(C2=C(C=C1)C(=O)C3=CC=CC=C3N2CCCN)C
# In short: as §1
# [6] = compound: CC1=C(C=C(C=C1)NC(=O)C2=CC(=CC=C2)C(C)(C)C#N)NC3=CC4=C(C=C3)N=CN(C4=O)C
# In short: as §1
# [7] = compound: CC1=C(C=C(C=C1)NC(=O)C2=CC(=CC=C2)N(C)C)NC(=O)C3=CC=C(C=C3)O
# In short: as §1
# [8] = compound: CC1=CC=C(C=C1)SC2=C3C=C(SC3=CN=C2)C(=O)N
# In short: as §1
# Chain of UniProt P27708 (P27708 whole entry, looked up): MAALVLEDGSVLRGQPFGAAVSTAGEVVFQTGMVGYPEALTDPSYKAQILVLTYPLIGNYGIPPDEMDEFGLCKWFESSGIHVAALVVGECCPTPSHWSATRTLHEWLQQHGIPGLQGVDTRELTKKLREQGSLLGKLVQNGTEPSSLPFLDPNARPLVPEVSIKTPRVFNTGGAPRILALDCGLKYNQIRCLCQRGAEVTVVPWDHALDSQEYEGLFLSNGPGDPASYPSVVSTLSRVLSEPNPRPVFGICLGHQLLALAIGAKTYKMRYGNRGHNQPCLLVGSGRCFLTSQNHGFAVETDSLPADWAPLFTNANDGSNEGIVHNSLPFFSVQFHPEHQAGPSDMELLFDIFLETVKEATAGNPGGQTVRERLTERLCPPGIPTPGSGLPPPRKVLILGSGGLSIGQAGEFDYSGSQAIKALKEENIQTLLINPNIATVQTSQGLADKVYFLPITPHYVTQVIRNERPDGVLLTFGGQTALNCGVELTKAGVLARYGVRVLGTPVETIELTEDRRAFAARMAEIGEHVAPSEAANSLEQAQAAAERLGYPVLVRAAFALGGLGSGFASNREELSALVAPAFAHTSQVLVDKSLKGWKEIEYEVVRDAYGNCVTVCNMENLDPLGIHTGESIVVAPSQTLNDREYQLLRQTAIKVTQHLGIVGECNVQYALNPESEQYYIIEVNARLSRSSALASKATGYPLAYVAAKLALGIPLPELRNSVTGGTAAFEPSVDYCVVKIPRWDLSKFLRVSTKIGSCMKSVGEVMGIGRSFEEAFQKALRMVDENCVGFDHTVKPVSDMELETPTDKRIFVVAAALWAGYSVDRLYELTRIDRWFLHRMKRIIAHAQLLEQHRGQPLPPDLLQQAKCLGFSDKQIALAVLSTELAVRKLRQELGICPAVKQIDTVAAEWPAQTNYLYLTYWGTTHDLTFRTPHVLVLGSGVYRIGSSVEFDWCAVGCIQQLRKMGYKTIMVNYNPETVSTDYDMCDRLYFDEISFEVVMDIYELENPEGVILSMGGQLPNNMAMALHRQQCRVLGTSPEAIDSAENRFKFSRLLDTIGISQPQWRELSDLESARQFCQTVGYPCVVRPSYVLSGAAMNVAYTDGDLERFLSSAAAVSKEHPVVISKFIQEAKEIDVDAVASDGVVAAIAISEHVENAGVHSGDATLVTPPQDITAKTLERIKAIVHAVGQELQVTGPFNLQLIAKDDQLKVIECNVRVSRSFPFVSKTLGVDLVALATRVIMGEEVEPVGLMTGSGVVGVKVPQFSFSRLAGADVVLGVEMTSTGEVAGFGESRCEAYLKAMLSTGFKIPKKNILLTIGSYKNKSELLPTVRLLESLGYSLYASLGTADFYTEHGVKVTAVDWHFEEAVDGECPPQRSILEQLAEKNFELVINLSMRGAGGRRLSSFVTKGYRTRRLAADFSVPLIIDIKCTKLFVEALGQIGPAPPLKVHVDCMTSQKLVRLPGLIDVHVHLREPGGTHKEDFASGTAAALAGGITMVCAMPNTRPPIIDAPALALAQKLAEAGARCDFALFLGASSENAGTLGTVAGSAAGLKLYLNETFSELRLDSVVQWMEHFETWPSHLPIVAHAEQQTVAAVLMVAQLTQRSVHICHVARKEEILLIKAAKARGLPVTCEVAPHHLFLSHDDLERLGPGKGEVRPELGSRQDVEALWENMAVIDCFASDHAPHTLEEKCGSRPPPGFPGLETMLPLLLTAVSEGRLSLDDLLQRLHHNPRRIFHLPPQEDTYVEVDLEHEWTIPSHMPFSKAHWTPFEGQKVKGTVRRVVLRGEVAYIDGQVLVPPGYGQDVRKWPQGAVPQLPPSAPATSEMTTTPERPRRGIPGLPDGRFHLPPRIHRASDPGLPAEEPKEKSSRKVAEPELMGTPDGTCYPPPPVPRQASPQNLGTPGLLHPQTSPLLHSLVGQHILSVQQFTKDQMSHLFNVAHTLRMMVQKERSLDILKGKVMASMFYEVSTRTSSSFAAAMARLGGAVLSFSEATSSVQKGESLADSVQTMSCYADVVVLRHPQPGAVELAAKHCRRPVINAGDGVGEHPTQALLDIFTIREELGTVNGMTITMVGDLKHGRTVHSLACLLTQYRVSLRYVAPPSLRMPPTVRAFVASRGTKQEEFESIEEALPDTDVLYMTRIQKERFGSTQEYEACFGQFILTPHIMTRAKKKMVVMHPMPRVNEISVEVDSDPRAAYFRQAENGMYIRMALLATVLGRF
# Chain of UniProt P16152 (P16152 whole entry, looked up): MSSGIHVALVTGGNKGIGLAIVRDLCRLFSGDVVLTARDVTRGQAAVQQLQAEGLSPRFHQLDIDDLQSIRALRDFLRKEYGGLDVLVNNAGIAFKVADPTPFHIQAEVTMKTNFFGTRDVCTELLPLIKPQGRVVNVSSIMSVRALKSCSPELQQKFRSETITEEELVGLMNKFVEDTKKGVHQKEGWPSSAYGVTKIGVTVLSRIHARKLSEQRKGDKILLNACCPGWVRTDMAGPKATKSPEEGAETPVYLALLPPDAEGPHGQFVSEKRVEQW
# Chain of UniProt Q8TDI0 (Q8TDI0 whole entry, looked up): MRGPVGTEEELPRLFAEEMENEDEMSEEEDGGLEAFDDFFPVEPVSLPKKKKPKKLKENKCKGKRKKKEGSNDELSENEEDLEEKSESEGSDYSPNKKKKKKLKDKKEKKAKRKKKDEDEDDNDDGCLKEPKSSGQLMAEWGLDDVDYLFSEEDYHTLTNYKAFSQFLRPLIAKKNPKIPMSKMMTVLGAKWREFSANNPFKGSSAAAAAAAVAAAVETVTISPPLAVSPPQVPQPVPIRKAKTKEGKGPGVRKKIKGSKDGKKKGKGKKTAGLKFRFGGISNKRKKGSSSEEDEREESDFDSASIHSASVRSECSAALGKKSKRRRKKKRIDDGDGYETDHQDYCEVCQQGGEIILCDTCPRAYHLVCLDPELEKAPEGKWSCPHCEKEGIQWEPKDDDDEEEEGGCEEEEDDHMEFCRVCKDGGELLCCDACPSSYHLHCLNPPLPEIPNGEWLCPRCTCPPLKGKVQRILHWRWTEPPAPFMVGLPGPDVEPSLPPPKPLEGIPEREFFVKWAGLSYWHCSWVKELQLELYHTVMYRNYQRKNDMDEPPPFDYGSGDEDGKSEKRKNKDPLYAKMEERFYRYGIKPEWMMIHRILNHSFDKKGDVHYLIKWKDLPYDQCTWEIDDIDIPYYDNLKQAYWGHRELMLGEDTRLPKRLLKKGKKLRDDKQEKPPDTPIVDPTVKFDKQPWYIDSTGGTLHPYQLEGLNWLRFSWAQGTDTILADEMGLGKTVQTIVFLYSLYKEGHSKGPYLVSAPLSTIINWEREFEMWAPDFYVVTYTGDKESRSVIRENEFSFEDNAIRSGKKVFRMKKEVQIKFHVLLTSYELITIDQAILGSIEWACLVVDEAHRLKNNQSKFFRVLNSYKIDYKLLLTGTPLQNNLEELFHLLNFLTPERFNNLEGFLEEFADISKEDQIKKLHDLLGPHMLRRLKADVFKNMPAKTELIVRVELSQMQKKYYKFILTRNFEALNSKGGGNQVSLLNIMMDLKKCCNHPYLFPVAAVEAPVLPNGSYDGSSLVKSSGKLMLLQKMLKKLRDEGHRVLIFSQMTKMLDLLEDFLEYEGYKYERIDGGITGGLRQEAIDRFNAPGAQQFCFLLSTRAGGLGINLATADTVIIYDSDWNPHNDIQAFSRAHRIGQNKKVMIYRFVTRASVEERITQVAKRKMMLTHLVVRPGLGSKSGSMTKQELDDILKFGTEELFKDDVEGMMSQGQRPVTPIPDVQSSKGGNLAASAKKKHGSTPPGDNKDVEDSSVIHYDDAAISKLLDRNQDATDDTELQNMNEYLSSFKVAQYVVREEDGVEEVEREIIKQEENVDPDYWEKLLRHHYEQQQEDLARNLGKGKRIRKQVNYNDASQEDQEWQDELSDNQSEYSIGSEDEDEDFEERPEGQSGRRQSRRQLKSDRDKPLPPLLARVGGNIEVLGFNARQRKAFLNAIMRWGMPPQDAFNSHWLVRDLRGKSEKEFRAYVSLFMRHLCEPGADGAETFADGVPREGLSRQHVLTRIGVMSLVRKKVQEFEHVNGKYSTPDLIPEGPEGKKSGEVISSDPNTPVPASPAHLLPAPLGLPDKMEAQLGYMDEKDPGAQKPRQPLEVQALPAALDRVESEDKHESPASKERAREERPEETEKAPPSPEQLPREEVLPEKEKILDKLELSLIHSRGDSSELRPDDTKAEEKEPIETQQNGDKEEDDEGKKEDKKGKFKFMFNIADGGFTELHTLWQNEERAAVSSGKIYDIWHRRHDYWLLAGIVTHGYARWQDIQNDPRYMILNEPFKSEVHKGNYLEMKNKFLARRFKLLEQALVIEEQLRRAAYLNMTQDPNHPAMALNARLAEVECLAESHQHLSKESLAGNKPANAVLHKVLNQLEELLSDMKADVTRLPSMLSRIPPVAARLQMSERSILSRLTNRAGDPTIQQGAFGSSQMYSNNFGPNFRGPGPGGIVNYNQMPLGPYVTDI
# Chain of UniProt Q7L2Z9 (Q7L2Z9 whole entry, looked up): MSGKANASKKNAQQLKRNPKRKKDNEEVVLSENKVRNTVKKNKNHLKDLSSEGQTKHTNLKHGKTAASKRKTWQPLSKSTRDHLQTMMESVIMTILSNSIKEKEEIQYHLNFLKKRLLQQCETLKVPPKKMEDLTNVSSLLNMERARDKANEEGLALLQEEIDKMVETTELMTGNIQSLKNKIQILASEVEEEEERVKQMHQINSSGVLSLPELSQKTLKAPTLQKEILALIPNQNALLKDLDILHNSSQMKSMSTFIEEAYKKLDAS
# Chain of UniProt P18859 (P18859 whole entry, looked up): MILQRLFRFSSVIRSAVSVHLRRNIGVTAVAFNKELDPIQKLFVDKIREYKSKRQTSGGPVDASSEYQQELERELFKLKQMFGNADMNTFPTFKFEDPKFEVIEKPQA
# Chain of UniProt Q9HB09 (Q9HB09 whole entry, looked up): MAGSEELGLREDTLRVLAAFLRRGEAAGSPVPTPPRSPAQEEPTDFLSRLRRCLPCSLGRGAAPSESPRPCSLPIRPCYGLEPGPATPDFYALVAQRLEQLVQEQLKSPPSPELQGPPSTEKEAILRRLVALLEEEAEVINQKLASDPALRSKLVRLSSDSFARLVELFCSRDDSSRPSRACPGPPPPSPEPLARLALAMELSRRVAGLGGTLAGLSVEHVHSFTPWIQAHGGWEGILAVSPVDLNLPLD
Target,log2 fold change (ibrutinib),log2 fold change [1],log2 fold change (ralimetinib),log2 fold change [2],log2 fold change [3],log2 fold change [4],log2 fold change [5],log2 fold change [6],log2 fold change [7],log2 fold change [8]
BRAT1 (UniProt Q6PJG6),0.002,0.013,0.005,-0.038,-0.001,-0.028,0,-0.006,-0.015,0.019
CBX5 (UniProt P45973),-0.047,-0.007,-0.024,-0.087,-0.02,-0.088,-0.02,0.028,0.007,-0.033
CDC25C (UniProt P30307),0.006,0.01,0.013,0.091,-0.027,0.026,0.059,-0.022,-0.004,-0.019
BRD4 (UniProt O60885),-0.011,-0.017,0.023,-0.042,-0.016,-0.006,0.001,0.061,0.006,-0.021
ATP5PF isoform 2 (UniProt P18859),0.069,-0.055,-0.003,0.063,-0.053,-0.032,-0.055,0.026,0.05,0.083
BSDC1 (UniProt Q9NW68),0.048,0.008,-0.004,-0.023,0.062,0.038,0.01,0.022,-0.047,0.011
CCDC51 (UniProt Q96ER9),0.056,0.011,-0.012,0.036,-0.011,0.025,0.011,-0.013,0.033,0.013
ATP11A (UniProt P98196),-0.02,0.091,0.122,-0.046,-0.017,-0.019,-0.065,-0.006,-0.074,0.02
CHD5 (UniProt Q8TDI0),-0.063,0.015,0,0.005,-0.011,0.026,-0.026,-0.005,0.029,0.01
ATAD3B (UniProt Q5T9A4),-0.054,0.018,-0.027,-0.069,-0.012,-0.026,-0.028,-0.03,0.045,0.015
CHCHD2 (UniProt Q9Y6H1),-0.122,-0.005,-0.068,0.035,0.02,0.112,0.023,-0.172,-0.046,0.069
CD63 (UniProt P08962),-0.012,-0.063,0.078,-0.023,0.017,0.005,0.049,0,0.039,0.023
CASP6 (UniProt P55212),-0.029,0.034,0.074,0.011,-0.042,-0.012,0.005,-0.003,-0.02,-0.008
CCDC25 (UniProt Q86WR0),0.023,-0.006,-0.018,-0.013,0.017,-0.042,-0.022,0.03,-0.002,0
ATG4B (UniProt Q9Y4P1),0.037,0.021,0.016,-0.028,-0.019,-0.014,0.033,0.005,0.046,0.013
BCL2L12 (UniProt Q9HB09),-0.26,-0.084,0.073,-0.024,0.057,0,-0.021,0.028,-0.024,0.099
CDK9 isoform 2 (UniProt P50750),-0.042,0.269,0.013,0.026,-0.092,-0.026,-0.021,-0.032,0.004,-0.021
AURKA (UniProt O14965),0.348,0.144,-0.042,0.037,-0.051,0.034,-0.039,-0.042,-0.005,0.007
CCNY (UniProt Q8ND76),0,-0.013,-0.046,-0.099,0.014,-0.036,0.023,0.063,0.078,0.001
BOLA2 (UniProt Q9H3K6),-0.01,0.02,-0.025,0.008,-0.025,-0.059,0.038,-0.029,-0.022,0.039
C12orf45 (UniProt Q8N5I9),0.027,0.003,0.005,0.014,0.033,-0.021,-0.02,-0.018,0.02,-0.043
CAD (UniProt P27708),-0.009,-0.016,0.03,-0.002,0.005,-0.005,0.026,0.009,0.009,0.018
CDKN1C (UniProt P49918),0.002,-0.001,0.055,-0.045,0.077,0.017,0.006,-0.032,0.023,0.005
CENPQ (UniProt Q7L2Z9),0.009,0.162,0.029,-0.002,0.005,0.097,-0.153,-0.057,-0.075,0.013
BNIP3 (UniProt Q12983),0.04,0.048,0.032,0.01,-0.002,-0.068,-0.002,0.045,-0.047,0.003
BCAR1 isoform 6 (UniProt P56945),0.024,0.02,-0.009,0,0.01,0.03,-0.056,-0.014,0.006,-0.033
CCNH (UniProt P51946),0.018,-0.149,-0.001,-0.064,-0.058,-0.044,-0.025,-0.044,0.018,-0.016
CDK5RAP2 (UniProt Q96SN8),-0.022,0.268 (active),-0.006,0.01,-0.019,-0.001,-0.044,-0.007,0.003,0.067
CARD9 (UniProt Q9H257),-0.034,0.037,0.014,-0.029,0.019,-0.022,-0.027,-0.005,-0.008,-0.038
CBR1 (UniProt P16152),0.04,-0.017,0.009,0.006,0.001,-0.032,0.045,-0.015,0.02,-0.003

# — the supplement of paper PMC10849652
